Source: PubChem
This is a sample that favours compounds with a hit; in the whole collection about 11% have one here.
Pf growth 48h: inhibits P. falciparum growth in the first generation, 48 h | P. falciparum luciferase growth in erythrocytes, 48 h | Potency, µM (titrated, usually from 28.7 µM), without a hit: top-dose activity change, negative = inhibition, hits mostly inhibitors | 310,000 compounds, 5.9% hits; note: % is set by controls: 0 for no effect and ±100 for the full control effect
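Compounds are pin-transferred into medium, infected erythrocytes (2% hematocrit, 0.1% parasitemia final) are added, and plates sit one parasite generation at 37 C in 5% CO2. Detection reagent is then added and luminescence measured.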
NS1 function inh: influenza NS1 inhibition; Potency, µM (titrated, usually from 46.1 µM), for inactives: top-dose activity, positive = more growth; 270,000 compounds, 0.4% hits; AID 2326; calls by dose curve; note: actives are rising curves; nearly all actives have a fitted effect of over 50% in size
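Read-out: OD600 growth recovery of NS1-expressing budding yeast. Cells grown overnight at 30C in -URA glucose medium, washed, resuspended and diluted 1:100 in 2% galactose assay medium, pH 6.0. Same strain lacking NS1 served as positive control.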
HCV inhibitor: inhibitors of hepatitis C virus infection. AID 651820. Potency, µM (top dose mostly 41.8 µM), without a hit: at the highest dose activity change, negative = inhibition, hits mostly inhibitors. 340,000 compounds, 3.4% hits. Huh7.5.1 HCVcc-Cre infection, luciferase reporter, 44 h; note: % is set by controls: 0 for no effect and ±100 for the full control effect
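Infectious HCV cell culture screen: compound-treated cells (1,000/well, pre-plated 4 h) are infected with HCVcc-Cre at roughly 0.5 moi and grown 44 h. Infection is quantified by luciferase signal after 15 min substrate incubation at room temperature.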
VACV mCherry inh: vaccinia inhibition (mCherry reporter); Vaccinia virus mCherry reporter infection, fluorescence; Potency, µM (highest dose often 36.5 µM), inactives show at the highest dose activity change, negative = inhibition, most hits filed as inhibitors; 310,000 compounds, 0.63% hits; AID 720579; calls by dose curve; tested in A549 cells; note: % is set by controls: 0 for no effect and ±100 for the full control effect; nearly all actives have a fitted effect of over 35% in size
Pf growth 96h: inhibits malaria parasite growth, 96 h; P. falciparum luciferase reporter growth, 96 h; Potency, µM (highest dose often 28.7 µM), without a hit: at the top dose activity change, negative = inhibition, hits mostly inhibitors; 320,000 compounds, 6.9% hits; AID 504834; note: % is set by controls: 0 for no effect and ±100 for the full control effect
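Luminescence readout: decreased luciferase signal marks inhibited growth of reporter-expressing P. falciparum in infected red cells (2% hematocrit, 0.05% parasitemia final), exposed to compound two generations (96 h, 37 C, 5% CO2).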
VACV Venus inh: vaccinia inhibition (Venus reporter) | Vaccinia virus Venus reporter expression, fluorescence | Potency, µM (series often up to 36.5 µM), for inactives: at the top dose activity change, negative = inhibition, most hits filed as inhibitors | 330,000 compounds, 0.46% hits; calls by dose curve; tested in A549 cells; note: % is set by controls: 0 for no effect and ±100 for the full control effect; nearly all actives have a fitted effect of over 30% in size
Starred values were filed as active, the others as inactive; i = inactive; ? = inconclusive; . = not tested or not shown; [ ] = another dose, or the depositor's remark. Unless noted, calls come from the whole dose curve; as a rule, active = well fitted inhibition curve with a large enough effect; inconclusive = small, poorly fitted or top-dose-only effect, or another doubt; inactive = no such curve, though single readings can be large or run the other way. Potency is the fitted concentration of half-maximal effect.

SMILES | Pf growth 48h | NS1 function inh | HCV inhibitor | VACV mCherry inh | Pf growth 96h | VACV Venus inh
CCC1CN(C(=O)N2CCC(C(=O)NCc3ccco3)CC2)c2ccccc2O1 (stereo not drawn) | -2% | -1% | -18% | 1% | 12µM* | -8%
C=CCn1c(SCC(=O)c2ccc(Cl)cc2)nnc1-c1ccc2c(c1)OCO2 | ? | 13% | -2% | i | 12µM* | -2%
NC(=O)c1ccc(-c2nnn(CC(=O)Nc3cccc(S(=O)(=O)N4CCCC4)c3)n2)cc1 | -5% | . | -16% | . | -2% | .
Fc1ccc(C(c2nnnn2C2CCCC2)N(Cc2ccco2)CC2CCCO2)cc1 (stereo not drawn) | ? | ? | -14% | -11% | . | -21%
O=C(O)CSc1cc(NS(=O)(=O)c2cccc([N+](=O)[O-])c2)c2ccccc2c1O | 10µM* | -7% | 11µM* | 10µM* | ? | ?
O=C(N/N=C/c1cc([N+](=O)[O-])ccc1O)c1cccc(NC(=O)c2cccc(Cl)c2)c1 | 2.3µM* | 5% | 24% | -7% | 2% | 3%
CCOC(=O)N1CCN(CCC(=O)Nc2ccc(F)c(F)c2)CC1 | ? | 2% | 10% | 0% | 15µM* | -20%
Cc1cc2c(c(=O)n1CCN(C)C)C(c1ccc(Cl)cc1)C(C#N)=C(N)O2 (stereo not drawn) | -22% | 4% | 14% | . | ? | .
COc1cccc(S(=O)(=O)NCc2ccc(C(=O)N3CCN(c4ccccc4)CC3)cc2)c1 | 5% | 7% | ? | . | ? | .
CCC(C)n1c(O)c(C=NCCc2ccccc2)c(=O)[nH]c1=S (stereo not drawn) | 12% | 5% | 3% | . | 35% | .
CCc1ccccc1NC(=O)CN(C)S(=O)(=O)c1ccc(-c2ccc(=O)[nH]n2)s1 | ? | 10% | 2% | . | ? | .
CC1=C(C(=O)OC2CCCCC2)C(c2ccccc2)NC(=O)N1 (stereo not drawn) | 8% | 16% | 10µM* | i | 9.3µM* | -9%
Cc1nn(Cc2ccccc2)c(C)c1NC(=O)c1cc(-c2ccco2)on1 | ? | -5% | -30% | i | 49% | -9%
COC(=O)[C@@]1(Cc2ccc(F)cc2)[C@H]2c3cc(C(=O)N(C)C)n(Cc4nc5ccccc5[nH]4)c3C[C@H]2CN1C(=O)c1ccccc1 | 1.5µM* | 28% | ? | i | 3.7µM* | ?
CC(=O)NC(Cc1ccc(F)c(F)c1)C(=O)NC1CCN(c2c(Cc3ccccc3)c(C)nc3ncnn23)CC1 (stereo not drawn) | 15% | 1% | -5% | -12% | 15% | -15%
CC(=O)c1ccc(N2CCN(S(=O)(=O)c3ccc4c5c3CC(=O)N5CC(C)S4)CC2)cc1 (stereo not drawn) | 3.3µM* | 21% | ? | . | ? | .
Cc1ccc(C)c(N2CCN(CCCNC(=O)Cn3cccc3C(=O)c3ccccc3C)CC2)c1 | ? | . | 11µM* | ? | 44% | ?
O=C1N[C@@H](c2ccccc2)COC(=O)[C@H](Cc2ccc(F)cc2)CC/C=C/C[C@@H]1CC(=O)N(CCO)Cc1ccccc1 | . | . | ? | -9% | . | ?
COc1cc2c(cc1OC)C(=O)C(CC1CCN(Cc3ccccc3)CC1)C2 (stereo not drawn) | ? | . | 1.4µM* | i | 9.5µM* | -9%
O=C(NCCc1ccccc1Cl)c1cc(COc2ccc(F)cc2F)on1 | . | . | 11µM* | . | . | .
CCN1CCN(Cc2ccc(NC(=O)c3ccc(C)c(NC(=O)c4csc(-c5ccncc5)n4)c3)cc2C(F)(F)F)CC1 | 1.7µM* | -33% | ? | -8% | 0.93µM* | ?
COc1ccc(C(=O)Nc2ccc3ncccc3c2)cc1 | 0% | -33% | 0% | i | 122% | -10%
Cc1ccccc1S(=O)(=O)NCC1CCCO1 (stereo not drawn) | 17% | -2% | -4% | -10% | 35% | -15%
Cc1cccc(NC(=S)N/N=C/c2ccc3c(c2)OCO3)c1 | 20% | ? | -30% | -15% | -18% | -9%
CCc1nc(N)nc(N)c1-c1ccc(Cl)c(N=[N+]=[N-])c1 | . | . | ? | ? | . | 5.6µM*
COC(=O)Cn1c(=O)c2c(nc3n2CCCN3CCc2ccc(OC)c(OC)c2)n(C)c1=O | ? | 2% | 6% | . | ? | .
O=C(Nc1ccccc1)c1[nH]ncc1[N+](=O)[O-] | . | -62% | 21% | . | 34% | .
CCc1ccc(C(=O)Cn2ncc(Cl)c(Cl)c2=O)cc1 | 2% | 3% | ? | . | 58% | 4%
COc1ccccc1NC(=O)Nc1nc(CC(=O)Nc2ccc(F)cc2)cs1 | ? | . | ? | ? | ? | -23%
COc1ccccc1CNC(=O)CCC1N=C2c3ccccc3N=C(SCC(=O)NCC3CCCO3)N2C1=O (stereo not drawn) | -13% | 3% | 10% | i | 4.1µM* | -14%
